The text below walks through data of the supplement of paper PMC12350171.

Counter-ions that a name gives are not always drawn.

The subject of the test is Haemophilus parainfluenzae. Kind of test: growth AUC normalised to DMSO control (fraction of control); higher = less growth inhibition, active = hit call of the paper. To be noted: 20 µM. An outline of the steps: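 Pathogens were passaged twice under anaerobic conditions, then inoculated into pre-reduced mGAM plates at a starting OD578 of 0.01, with compound at 20 μM and 1% DMSO, and sealed with breathable membranes. For Haemophilus parainfluenzae, the medium was supplemented with hemin and NAD. OD578 was read every hour for 24 h in three biological replicates. Growth-curve AUC was calculated by the trapezoidal rule up to the exponential-to-stationary transition and normalised to DMSO controls on the same plate.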
Take `NC[C@H]1O[C@H](O[C@H]2[C@H](O[C@@H]3O[C@H](CO)[C@@H](O)[C@H]3O)[C@@H](O)[C@H](N)C[C@@H]2N)[C@H](N)[C@@H](O)[C@@H]1O` [Ribostamycin sulfate salt]: the “growth AUC normalised to DMSO control” value is 0.812 (active).
Regarding `CCOC(=O)[C@H](CCc1ccccc1)N[C@H]1CCc2ccccc2N(CC(=O)O)C1=O` [Benazepril hydrochloride], the “growth AUC normalised to DMSO control” value was 0.995 (inactive).
Under `C=CC1=C(C(=O)O)N2C(=O)[C@@H](NC(=O)/C(=N\OCC(=O)O)c3csc(N)n3)[C@H]2SC1` [Cefixime] stands 0.0416 (active); under `CN(C)CCN(Cc1ccc(Cl)cc1)c1ccccn1` [Chloropyramine hydrochloride], 1.03 (inactive); under `CC1(C)O[C@@H]2C[C@H]3[C@@H]4C[C@H](F)C5=CC(=O)C=C[C@]5(C)[C@H]4[C@@H](O)C[C@]3(C)[C@]2(C(=O)CO)O1` [Flunisolide], 0.945 (inactive).
To `CN(C)CCCOc1nn(Cc2ccccc2)c2ccccc12` [Benzydamine hydrochloride] belongs 0.964 (inactive).
As for `Cn1cnc([N+](=O)[O-])c1Sc1ncnc2[nH]cnc12` [Azathioprine], the “growth AUC normalised to DMSO control” value was 1.11 (inactive).
Under `CCOC(=O)c1ccc(OC(=O)CCCCCNC(=N)N)cc1` [Gabexate mesilate] stands 0.919 (inactive); under `CO[C@@]1(NC(=O)C(C(=O)O)c2ccc(O)cc2)C(=O)N2C(C(=O)O)=C(CSc3nnnn3C)CO[C@@H]21` (stereo partly drawn) [Moxalactam disodium salt], 0.076 (active).
To `C[C@@H](O)[C@H]1C(=O)N2C(C(=O)O)=C(S[C@@H]3CN[C@H](C(=O)N(C)C)C3)[C@H](C)[C@H]12` [Meropenem] belongs 0.283 (active); to `N#Cc1ccc(C(c2ccc(C#N)cc2)n2cncn2)cc1` [Letrozole], 1.01 (inactive); to `CC(C)n1c(/C=C/C(O)CC(O)CC(=O)O)c(-c2ccc(F)cc2)c2ccccc21` (stereo not drawn) [Fluvastatin sodium salt], 1 (inactive).
Under `CCOC(=O)C1=C(C)NC(C)=C(C(=O)OC)C1c1cccc([N+](=O)[O-])c1` (stereo not drawn) [Nitrendipine] stands 1.03 (inactive); under `Nc1ccc(S(=O)(=O)Nc2ccnn2-c2ccccc2)cc1` [Sulfaphenazole], 0.925 (inactive).
As to `O=c1[nH]cc(F)c(=O)[nH]1` [5-fluorouracil], the “growth AUC normalised to DMSO control” value was 0.654 (active).
Take `CN(C)c1ccc(O)c2c1C[C@H]1C[C@H]3[C@H](N(C)C)C(=O)C(C(N)=O)=C(O)[C@@]3(O)C(=O)C1=C2O` [Minocycline hydrochloride]: the “growth AUC normalised to DMSO control” value was 0.0348 (active).
To `C[C@H](O)C(=O)Nc1c(I)c(C(=O)NC(CO)CO)c(I)c(C(=O)NC(CO)CO)c1I` [Iopamidol] belongs 1.07 (inactive); to `C#CCN(C)Cc1ccccc1` [Pargyline hydrochloride], 0.979 (inactive); to `C[C@H]1C[C@H]2[C@@H]3CCC4=CC(=O)C=C[C@]4(C)[C@@]3(F)[C@@H](O)C[C@]2(C)[C@@]1(O)C(=O)CO` [Betamethasone], 0.974 (inactive).
As for `O=C1CN(/N=C/c2ccc(-c3ccc([N+](=O)[O-])cc3)o2)C(=O)N1` [Dantrolene sodium salt], the “growth AUC normalised to DMSO control” value was 1.03 (inactive).
To `CCCC1C(=O)N2C(N(C)C)=Nc3ccc(C)cc3N2C1=O` (stereo not drawn) [Azapropazone] belongs 0.968 (inactive); to `CC(=O)N1CCN(c2ccc(OCC3COC(Cn4ccnc4)(c4ccc(Cl)cc4Cl)O3)cc2)CC1` (stereo not drawn) [Ketoconazole], 1.03 (inactive); to `CCN(CC)C(C)CN1c2ccccc2Sc2ccccc21` (stereo not drawn) [Ethopropazine hydrochloride], 0.963 (inactive).
For `Nc1nc2c(ncn2COC(CO)CO)c(=O)[nH]1` [Ganciclovir], the “growth AUC normalised to DMSO control” value is 0.989 (inactive).
To `CCCOc1ccc(C(=O)OCCN(CC)CC)cc1N` [Proparacaine hydrochloride] belongs 1.01 (inactive); to `COC(=O)C1=C(C)NC(C)=C(C(=O)OC)C1c1ccccc1[N+](=O)[O-]` [Nifedipine], 0.998 (inactive); to `CN(C(=O)CN(CCO)CC(=O)N(C)C(C)(C)Cc1ccccc1)C(C)(C)Cc1ccccc1` [Oxethazaine], 0.737 (inactive).
`CC(C)(C#N)c1cc(Cn2cncn2)cc(C(C)(C)C#N)c1` [Anastrozole]: the “growth AUC normalised to DMSO control” value was 1.1 (inactive).
